We go through six compounds from PubChem BioAssay.

Assay [1] can be described thus: binders of probe aFSTL3 on microarray, primary screen, stem cell growth factor project, biochemical, small-molecule microarray, fluorescence 635/667 (AID 1064).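 Also: measures binding of the biotinylated anti-FSTL3 antibody to printed compounds.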 The settings on record: higher = more signal.
The nature of assay [2]: binders from COS7 lysate, DM2A8 probe, primary screen, torsin A project, cell lysate, small-molecule microarray, fluorescence 635/667 (AID 1065). The settings on record: higher = more signal, COS7 lysate expressing mutant human TOR1A.
Assay [3] can be described thus: binders of probe aFGF2 on microarray, primary screen, stem cell growth factor project, biochemical, small-molecule microarray, fluorescence 635/667 (AID 1067).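 Also: measures binding of biotinylated aFGF2 protein to printed compounds on slides; z-score merges feature fluorescence and signal-to-noise across triplicate slides.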 The settings on record: higher = more signal.
Assay [4] is described as follows: binders of probe aFGF10 on microarray, primary screen, stem cell growth factor project, biochemical, small-molecule microarray, fluorescence 635/667 (AID 1071).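 Also: score merges 667 nm spot intensity and signal to noise from triplicate slides.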 The settings on record: higher = more signal.
Assay [5] concerns the target Neurogenic locus notch homolog protein 2 (Homo sapiens) (UniProt Q04721). Put plainly: Notch2 binders on small-molecule microarrays, primary screen, biochemical, small-molecule microarray, 635 nm fluorescence, stem cell growth factors (AID 1073). The note with it: Notch2 binding, higher = more signal.
Assay [6] has as its target Pro-neuregulin-1, membrane-bound isoform (Homo sapiens) (UniProt Q02297). Kind of assay: NRG1 binders on small-molecule microarrays, primary screen, psychiatric disease protein project, biochemical, small-molecule microarray, fluorescence 635/667 (AID 1075).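 Also: score combines 667 nm spot fluorescence with signal to noise.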 The note with it: NRG1 binding, 635 nm fluorescence, higher = more signal.
In assay [7] the test system is Neuregulin-1 EGF-like domain. Put plainly: binders of neuregulin-1 EGF-like domain, primary screen, biochemical, small-molecule microarray, 635 nm fluorescence (AID 1081).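 Also: binding of the protein to compounds printed on small-molecule microarray slides.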 The note with it: small-molecule microarray binding, higher = more signal.
Assay [8] in a line: FRG1 promoter luciferase signal modulators, primary screen, FRG1 inhibition for FSHD, cell-based, C2C12 myotubes, firefly/Renilla luciferase, luminescence (AID 1084). The settings on record: higher = more signal, called active from +8 up or from −8 down.
Assay [9] in a line: binders of probe aFST on microarray, primary screen, stem cell growth factor project, biochemical, small-molecule microarray, fluorescence 635/667 (AID 1086).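 Also: score merges 667 nm fluorescence with signal-to-noise of each printed compound spot.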 The settings on record: higher = more signal.
The nature of assay [10]: binders of probe aHhip on microarray, primary screen, stem cell growth factor project, biochemical, small-molecule microarray, fluorescence 635/667 (AID 1087).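 Also: score merges spot fluorescence at 667nm with spot signal to noise ratio.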 The note with it: higher = more signal.
In assay [11] the test system is PRMT1 (protein arginine N-methyltransferase 1). Kind of assay: PRMT1 binders on small-molecule microarrays, primary screen, biochemical, small-molecule microarray, 635 nm fluorescence (AID 1088).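 Also: binding of Prmt1 protein to compounds spotted on small-molecule microarray slides.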 The settings on record: small-molecule microarray binding, higher = more signal.
A short description of assay [12]: yeast growth modulation, basal conditions, primary screen, YJM789 clinical isolate, OD600, 24 h (AID 1089).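 Also: growth of clinical yeast isolate S. cerevisiae YJM 789 seeded 1000 cells per well; test concentration not given here.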 The settings on record: S. cerevisiae YJM789 growth, higher = more signal, called active from +8 up or from −8 down.
Assay [13] in a line: fission yeast growth modulation, primary screen, strain 972, OD600, 24 h, no modulator (AID 1090).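 Also: basal condition with compound alone and no growth modifier present; test concentration not given here.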 The settings on record: S. pombe 972 growth, higher = more signal, called active from +8 up or from −8 down.
Assay [14] can be described thus: S. cerevisiae growth modulation with rapamycin, primary screen, strain BY4716, OD600, 96 h (AID 1091). Also: test concentration not given here. The note with it: higher = more signal, called active from +8 up or from −8 down.
The target of assay [15] is Torsin-1A-interacting protein 2 (Homo sapiens) (UniProt Q8NFQ8). Kind of assay: LULL1 binders on small-molecule microarray, primary screen, cell lysate, human LULL1 lysate, 635/667 nm fluorescence (AID 1092).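 Also: probe is lysate of COS7 cells overexpressing human LULL1; score merges per-feature 667 nm fluorescence with signal-to-noise.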 The settings on record: hLULL1 lysate binding, 635 nm fluorescence, higher = more signal.
Assay [16] in a line: E. coli growth modulation, two-sided OD650, primary screen, E. coli filamentation project, strain DRC41, 24 h (AID 1093).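 Also: MC1000 strain lacking acrAB efflux and sulA so SOS filamentation is blocked; test concentration not given here.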 The note with it: OD650, 24 h, higher = more signal, called active from +8 up or from −8 down.
Assay [17] is described as follows: small-molecule microarray binders of probe aLefty2, primary screen, biochemical, biotinylated probe, 635/667 nm fluorescence (AID 1094).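 Also: score merges spot fluorescence near 667 nm with spot signal-to-noise ratio.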 The settings on record: higher = more signal.
The subject of assay [18] is Noggin (protein binding on small-molecule microarray). Kind of assay: Noggin binders on small-molecule microarray, primary screen, biochemical, 635/667 nm fluorescence (AID 1095).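 Also: score merges 667 nm feature fluorescence with signal to noise over triplicate slides.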 The settings on record: 635 nm fluorescence, higher = more signal.
The target of assay [19] is Neurogenic locus notch homolog protein 3 (Homo sapiens) (UniProt Q9UM47). Kind of assay: NOTCH3 binders on small-molecule microarray, primary screen, biochemical, 635/667 nm fluorescence (AID 1096). The settings on record: NOTCH3 binding, 635 nm fluorescence, higher = more signal.
A short description of assay [20]: small-molecule microarray binders of probe aEGFR, primary screen, biochemical, biotinylated probe, 635/667 nm fluorescence (AID 1097).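 Also: probe is a biotinylated anti-EGFR antibody binding compounds printed on slides; score combines fluorescence near 667 nm and signal to noise of each spot.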 The note with it: higher = more signal.

The source made the active and inactive calls.

Neurogenic locus notch homolog protein 2 (Homo sapiens), sequence (Q04721 whole entry, looked up, canonical isoform): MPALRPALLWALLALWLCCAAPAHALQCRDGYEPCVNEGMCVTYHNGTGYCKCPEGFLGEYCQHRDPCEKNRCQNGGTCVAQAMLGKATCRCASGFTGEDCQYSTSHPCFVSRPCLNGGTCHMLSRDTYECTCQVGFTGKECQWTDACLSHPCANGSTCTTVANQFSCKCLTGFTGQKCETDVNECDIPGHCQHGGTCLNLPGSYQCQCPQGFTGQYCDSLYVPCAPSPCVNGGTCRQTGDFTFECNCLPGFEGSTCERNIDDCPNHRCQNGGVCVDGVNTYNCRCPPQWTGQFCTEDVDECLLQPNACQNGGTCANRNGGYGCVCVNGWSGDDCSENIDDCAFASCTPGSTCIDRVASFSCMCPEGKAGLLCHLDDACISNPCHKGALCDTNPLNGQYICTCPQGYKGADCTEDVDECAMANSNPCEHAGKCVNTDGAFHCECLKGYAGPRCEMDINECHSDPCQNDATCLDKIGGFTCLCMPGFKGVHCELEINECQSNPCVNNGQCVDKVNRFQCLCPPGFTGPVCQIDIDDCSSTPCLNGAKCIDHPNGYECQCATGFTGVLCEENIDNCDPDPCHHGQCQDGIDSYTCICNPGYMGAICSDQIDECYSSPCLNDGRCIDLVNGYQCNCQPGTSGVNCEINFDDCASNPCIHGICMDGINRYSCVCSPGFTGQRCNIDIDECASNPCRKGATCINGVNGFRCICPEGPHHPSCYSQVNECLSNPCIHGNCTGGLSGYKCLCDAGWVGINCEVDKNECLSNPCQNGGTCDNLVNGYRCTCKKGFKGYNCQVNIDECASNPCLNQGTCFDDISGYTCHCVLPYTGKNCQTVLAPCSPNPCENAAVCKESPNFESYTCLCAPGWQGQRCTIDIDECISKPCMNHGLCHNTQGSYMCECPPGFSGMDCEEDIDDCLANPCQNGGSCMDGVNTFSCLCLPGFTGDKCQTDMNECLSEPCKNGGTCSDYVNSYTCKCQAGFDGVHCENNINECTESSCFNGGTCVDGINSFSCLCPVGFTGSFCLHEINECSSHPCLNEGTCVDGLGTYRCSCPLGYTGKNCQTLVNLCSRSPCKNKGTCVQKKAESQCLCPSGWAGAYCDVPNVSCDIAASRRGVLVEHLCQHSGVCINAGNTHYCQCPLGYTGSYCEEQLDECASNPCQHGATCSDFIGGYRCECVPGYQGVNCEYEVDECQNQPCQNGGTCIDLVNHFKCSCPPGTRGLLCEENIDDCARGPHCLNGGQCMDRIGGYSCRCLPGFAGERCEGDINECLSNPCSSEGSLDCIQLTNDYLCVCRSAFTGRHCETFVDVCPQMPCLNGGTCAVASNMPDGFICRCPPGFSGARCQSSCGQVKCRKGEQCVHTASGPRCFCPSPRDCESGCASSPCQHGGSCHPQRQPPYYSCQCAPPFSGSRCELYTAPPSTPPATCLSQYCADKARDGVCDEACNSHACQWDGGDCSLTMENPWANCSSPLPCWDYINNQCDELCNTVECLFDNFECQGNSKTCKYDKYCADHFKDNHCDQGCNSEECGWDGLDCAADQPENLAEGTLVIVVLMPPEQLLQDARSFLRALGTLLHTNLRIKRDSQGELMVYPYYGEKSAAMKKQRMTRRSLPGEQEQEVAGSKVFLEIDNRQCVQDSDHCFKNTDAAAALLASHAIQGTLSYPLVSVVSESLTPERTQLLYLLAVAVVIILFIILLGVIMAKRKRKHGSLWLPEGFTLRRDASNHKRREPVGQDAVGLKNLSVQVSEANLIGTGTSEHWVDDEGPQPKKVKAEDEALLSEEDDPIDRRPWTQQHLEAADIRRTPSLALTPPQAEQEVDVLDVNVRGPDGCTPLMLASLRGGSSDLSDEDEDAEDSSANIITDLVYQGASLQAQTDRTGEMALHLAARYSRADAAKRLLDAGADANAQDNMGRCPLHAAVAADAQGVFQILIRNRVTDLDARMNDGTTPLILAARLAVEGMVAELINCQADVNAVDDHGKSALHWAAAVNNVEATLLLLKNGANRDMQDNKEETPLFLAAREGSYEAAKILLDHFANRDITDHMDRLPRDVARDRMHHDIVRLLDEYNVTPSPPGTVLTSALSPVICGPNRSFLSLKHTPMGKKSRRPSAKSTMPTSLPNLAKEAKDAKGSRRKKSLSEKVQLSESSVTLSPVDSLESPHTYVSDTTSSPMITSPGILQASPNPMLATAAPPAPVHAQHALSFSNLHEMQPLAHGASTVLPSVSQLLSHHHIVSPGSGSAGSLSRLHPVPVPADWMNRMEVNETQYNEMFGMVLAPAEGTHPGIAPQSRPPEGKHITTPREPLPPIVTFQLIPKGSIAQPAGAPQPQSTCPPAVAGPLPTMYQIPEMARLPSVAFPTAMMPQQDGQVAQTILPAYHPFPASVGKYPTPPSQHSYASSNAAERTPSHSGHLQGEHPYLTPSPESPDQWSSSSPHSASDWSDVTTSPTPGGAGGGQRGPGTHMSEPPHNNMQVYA
Pro-neuregulin-1, membrane-bound isoform (Homo sapiens), sequence (Q02297 whole entry, looked up, the tested form may be a part, canonical isoform): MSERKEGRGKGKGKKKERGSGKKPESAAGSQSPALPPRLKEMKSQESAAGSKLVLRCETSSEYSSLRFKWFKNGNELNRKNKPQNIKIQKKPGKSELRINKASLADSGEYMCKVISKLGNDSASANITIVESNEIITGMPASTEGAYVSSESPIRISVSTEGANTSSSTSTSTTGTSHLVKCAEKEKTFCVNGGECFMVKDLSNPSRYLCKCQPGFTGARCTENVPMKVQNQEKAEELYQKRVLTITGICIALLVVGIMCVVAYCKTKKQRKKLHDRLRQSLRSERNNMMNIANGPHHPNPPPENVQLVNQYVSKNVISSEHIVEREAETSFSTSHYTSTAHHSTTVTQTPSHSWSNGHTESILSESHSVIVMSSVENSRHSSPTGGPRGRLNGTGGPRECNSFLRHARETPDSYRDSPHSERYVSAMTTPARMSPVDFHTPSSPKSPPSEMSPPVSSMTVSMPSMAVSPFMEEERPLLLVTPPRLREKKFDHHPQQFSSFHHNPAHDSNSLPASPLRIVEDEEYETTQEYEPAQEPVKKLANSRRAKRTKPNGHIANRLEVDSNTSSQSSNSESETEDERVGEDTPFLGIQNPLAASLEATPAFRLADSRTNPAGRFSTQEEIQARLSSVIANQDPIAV
Torsin-1A-interacting protein 2 (Homo sapiens), sequence (Q8NFQ8 whole entry, looked up): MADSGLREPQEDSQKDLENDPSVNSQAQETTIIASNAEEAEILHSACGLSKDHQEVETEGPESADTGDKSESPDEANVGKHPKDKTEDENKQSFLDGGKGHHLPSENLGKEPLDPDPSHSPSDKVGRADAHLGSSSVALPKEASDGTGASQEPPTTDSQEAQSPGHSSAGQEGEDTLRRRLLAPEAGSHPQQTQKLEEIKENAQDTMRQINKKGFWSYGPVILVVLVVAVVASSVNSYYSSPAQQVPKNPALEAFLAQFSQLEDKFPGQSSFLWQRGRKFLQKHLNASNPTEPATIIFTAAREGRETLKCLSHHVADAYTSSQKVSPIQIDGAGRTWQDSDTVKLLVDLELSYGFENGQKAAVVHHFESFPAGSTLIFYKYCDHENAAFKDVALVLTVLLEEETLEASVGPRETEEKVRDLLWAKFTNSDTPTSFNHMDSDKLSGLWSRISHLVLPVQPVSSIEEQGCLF

As for `COc1cc2c(cc1OC)CN(C(=O)[C@@H]1[C@H]3C(=O)O[C@H](c4ccccc4)[C@H](c4ccccc4)N3[C@H](c3ccccc3OCCO)[C@@]13C(=O)Nc1ccc(C#CCCO)cc13)CC2`, the composite z-score in [1] is 0.718; in assay [2], 0.531; in assay [3], -0.152; in assay [4], 0.671; in assay [5] it was 0.626; in [6], 0.86. Further, the composite z-score in [7] is 1.23; in [9], 1.25; in [10], 0.0458; in assay [11] it was 1.56; in [15] it was 3.02; in [17] it was -0.108. Further, the composite z-score in assay [18] is 0.772; in assay [19], 1.08; in [20], -0.0624. For the same compound, the z-score in assay [8] was 0.876 (inactive); in [12] it was 1.47 (inactive); in assay [13], -1.3 (inactive); in assay [14], 2.22 (inactive); in [16] it was 1.15 (inactive).

For the compound `CCOC(=O)C[C@H]1[C@H](OC(=O)c2ccc(C(=O)c3ccccc3)cc2)[C@@H](NC(=O)c2ccc3ccccc3c2)c2cc(OCCCO)ccc2N1C(=O)Cc1ccc(OC)cc1`, the composite z-score is -0.242 in [1]; 0.151 in [2]; -0.146 in assay [3]; 0.66 in assay [4]; 0.361 in [5]; 0.401 in [6]. The composite z-score was 0.107 in [7]; 0.441 in assay [9]; -0.0645 in assay [10]; 0.789 in [11]; 1.43 in assay [15]; 0.0633 in assay [17]. Besides, the composite z-score in assay [18] was 0.0199; in assay [19] it was 0.479; in assay [20], -0.0688. The z-score in assay [8] is -0.314 (inactive); in [12], -0.0229 (inactive); in assay [13] it was 0.713 (inactive); in [14], 0.118 (inactive); in assay [16] it was 0.458 (inactive).

Turning to `CC(=O)n1cc(C(O)C2C=CC3C(=O)N(c4ccccc4)C(=O)C3N2Nc2ccc([N+](=O)[O-])cc2)c2ccccc21` (stereo not given), the composite z-score is 0.889 in assay [1]; 1.44 in [2]; -0.0605 in assay [3]; -0.0938 in assay [4]; 1.24 in assay [5]; 1.23 in assay [6]. Moreover, the composite z-score in assay [7] was found to be 1.22; in [9], 1.02; in [10], 0.0274; in assay [11] it was 1.45; in assay [15], 3.28; in [17], 0.534. Moreover, the composite z-score in assay [18] is -0.386; in [19] it was 1.06; in assay [20], -0.0355. For the same compound, the z-score was -0.438 (inactive) in [8]; -0.701 (inactive) in [12]; 0.451 (inactive) in assay [13]; 2.05 (inactive) in assay [14]; -0.567 (inactive) in assay [16].

Consider `C=CCNC(=O)[C@H]1[C@@H]2C(=O)O[C@@H](c3ccccc3)[C@@H](c3ccccc3)N2[C@@H](c2ccccc2OCCO)[C@]12C(=O)Nc1ccc(C#CCCO)cc12`, for which the composite z-score in [1] was 0.103; in assay [2], -0.773; in assay [3], 0.882; in [4], -0.0077; in [5], 0.119; in assay [6], 0.82. The composite z-score in assay [7] is 0.537; in [9] it was -0.155; in [10], 0.142; in assay [11], -0.294; in [15], 2.24; in [17], -0.0617. The results for the composite z-score in [18], in assay [19] and in [20] were -0.76, -0.104 and -0.0353, respectively. For the same compound, the z-score is -5.02 (inactive) in [8]; 1.69 (inactive) in [12]; -0.648 (inactive) in assay [13]; 4.32 (inactive) in assay [14]; -0.462 (inactive) in [16].

Consider `C=C[C@H](CO)NS(=O)(=O)c1ccc(Br)cc1`, for which the composite z-score in assay [1] was -0.42; in assay [2] it was 0.213; in assay [3], -0.116; in [4], 0.243; in [5], 0.315; in [6], 0.456. For the same compound, the composite z-score in assay [7] is 0.827; in assay [9], 0.447; in [10], 0.257; in assay [11] it was -0.0224; in [15], 0.676; in [17], 0.0467. Moreover, the composite z-score in assay [18] is 0.19; in assay [19] it was -0.342; in assay [20], -0.0302. The z-score is 0.297 (inactive) in [8]; 0.198 (inactive) in assay [12]; -1.53 (inactive) in assay [13]; -0.135 (inactive) in [14]; 1.29 (inactive) in [16].

On to `COc1ccc(CCNC(=O)[C@@]2(C)c3ccccc3C(=O)N(C(C)C)[C@H]2c2ccc(CO)cc2)cc1`, for which the composite z-score in assay [1] was -0.182; in assay [2], 0.39; in [3], 0.0376; in assay [4], 0.4; in assay [5] it was 0.246; in assay [6] it was 0.693. Besides, the composite z-score in [7] was 1.3; in assay [9], 0.933; in assay [10], -0.394; in assay [11] it was 0.601; in assay [15] it was 2.15; in [17] it was -0.107. Further, the composite z-score in [18] is 0.456; in assay [19], -0.399; in assay [20], 0.0117. For the same compound, the z-score is -0.262 (inactive) in assay [8]; -0.122 (inactive) in assay [12]; -0.366 (inactive) in [13]; -0.321 (inactive) in assay [14]; 0.721 (inactive) in assay [16].
